Here are results for 21 compounds from PubChem BioAssay (NCI).

The panel holds about 79,000 compounds, 15% with a hit somewhere; the sample as a whole holds those more often. Unmarked numbers belong to inactive results. Activity calls are given as the source filed them. Rule as the data show it: active = growth inhibition above about 70%; inactive = the rest.

The nature of experiment [1]: NCI Yeast Anticancer Drug Screen. Data for the rad50 strain (AID 155).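 Also: 0% = growth of vehicle-only cultures of the same strain.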 As to conditions: S. cerevisiae rad50 strain growth inhibition; at 50.0 µM; active compounds read high. The method in brief: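 DNA repair mutant yeast, compound exposure, growth read-out; inhibition is taken relative to vehicle.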
The nature of experiment [2]: NCI Yeast Anticancer Drug Screen. Data for the mec2-1 strain (AID 157). As to conditions: S. cerevisiae mec2-1 strain, at 50.0 µM, active compounds read high. The method in brief: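 Yeast mec2-1 mutant treated with compound. Readout: growth inhibition vs vehicle controls.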
Experiment [3] is described as follows: NCI Yeast Anticancer Drug Screen. Data for the sgs1 mgt1 strain (AID 161).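 Also: 0% = growth of cultures given vehicle only.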 As to conditions: S. cerevisiae sgs1 mgt1 strain, at 50.0 µM, active compounds read high. The method in brief:
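Test agents were incubated with a DNA-repair-mutant yeast strain. Growth was then read and compared against vehicle-treated controls.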

A short description of experiment [4]: NCI Yeast Anticancer Drug Screen. Data for the cln2 rad14 strain (AID 165).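 Also: 0% = growth equal to vehicle treated cultures.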 The following applies: S. cerevisiae cln2 rad14 strain, at 50.0 µM, active compounds read high. Put shortly:
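cln2 rad14 yeast strain; compound exposure; growth inhibition read vs vehicle controls.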

Experiment [5] in a line: NCI Yeast Anticancer Drug Screen. Data for the bub3 strain (AID 167). The following applies: S. cerevisiae bub3 mutant strain, at 50.0 µM, active compounds read high. The method in brief:
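In this screen, a yeast mutant lacking normal mitotic checkpoint function is challenged with compound. Relative growth versus vehicle gives the inhibition value.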

Experiment [6] can be described thus: NCI Yeast Anticancer Drug Screen. Data for the mlh1 rad18 strain (AID 175). As to conditions: S. cerevisiae mlh1 rad18 strain growth inhibition; at 50.0 µM; active compounds read high. Put shortly:
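Yeast w/ defined DNA-repair lesions; compound exposure; growth vs vehicle controls → % inhibition.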

Regarding `CCCCS(=O)(=O)C(c1ccccc1)c1ccccc1`, the growth inhibition in experiment [1] is 69.2%; in experiment [2], 97.4% (active); in experiment [3], 96% (active); in experiment [4], 56.5%; in experiment [5], 96.5% (active); in experiment [6] it was 96.4% (active).
Regarding `CN1C2CCC1CC(O)(c1ccc(Cl)cc1)C2` (stereo unspecified), the growth inhibition in experiment [1] is 26.1%; in experiment [2], 16.4%; in experiment [3], 16.6%; in experiment [4], 16.1%; in experiment [5], 30.4%; in experiment [6] it was 28.1%.
Consider `CCOP(=O)(CC#N)OCC`, for which the growth inhibition in experiment [1] was -6.85%; in experiment [2] it was -11.7%; in experiment [3], -7.05%; in experiment [4] it was -6.4%; in experiment [5], 2.7%; in experiment [6], 0%.
Consider `CN(C)C(=O)Oc1ccc([N+](=O)[O-])cc1OC(=O)N(C)C`, for which the growth inhibition in experiment [1] is 2.4%; in experiment [2], -5.25%; in experiment [3] it was 0.8%; in experiment [4], -8.65%; in experiment [5], 9.95%; in experiment [6] it was -4.05%.
Regarding `OC(Cc1ccccn1)C(Cl)(Cl)Cl` (stereo unspecified), the growth inhibition in experiment [1] was -10.2%; in experiment [2], -13.5%; in experiment [3], -1.7%; in experiment [4], -15.6%; in experiment [5], 4.35%; in experiment [6], 3.9%.
In the case of `Cc1cc2oc(=O)c3c(c2c(O)c1CN1CCOCC1)CCCC3`, the growth inhibition is 34.1% in experiment [1]; 14.4% in experiment [2]; 16.5% in experiment [3]; 15.6% in experiment [4]; 18.1% in experiment [5]; 15.8% in experiment [6].
Regarding `O=C1/C(=C\c2ccc([N+](=O)[O-])cc2)N2CCC1CC2`, the growth inhibition is -8.3% in experiment [1]; 5.3% in experiment [2]; -3.65% in experiment [3]; -0.45% in experiment [4]; 1.75% in experiment [5]; 7.05% in experiment [6].
Turning to `CCOC(=O)C[Se]CC(=O)OCC`, the growth inhibition was -8.65% in experiment [1]; 11.2% in experiment [2]; 11.2% in experiment [3]; -14.2% in experiment [4]; 43.8% in experiment [5]; 28.3% in experiment [6].
Consider `CCCC(=O)[O-].N.N.N.N.N.[Co+3].[O-][Cl+3]([O-])([O-])[O-]`, for which the growth inhibition was -23.8% in experiment [1]; -2.3% in experiment [2]; -41% in experiment [3]; 8% in experiment [4]; 1.7% in experiment [5]; -21.9% in experiment [6].
Regarding `COc1ccc(C)cc1C(=O)C[n+]1ccc2ccccc2c1`, the growth inhibition in experiment [1] is -10.4%; in experiment [2], -0.8%; in experiment [3], -25.1%; in experiment [4], -21.4%; in experiment [5], -6.5%; in experiment [6], 0.15%.
Turning to `Cc1ccccc1C(=O)[O][Pb]([CH3])([CH3])[CH3]`, the growth inhibition is 21.4% in experiment [1]; -48% in experiment [2]; -6.5% in experiment [3]; -27.9% in experiment [4]; 0% in experiment [5]; 7% in experiment [6].
For `Cc1cccc(NC2=NCCO2)c1Cl`, the growth inhibition was -20.4% in experiment [1]; -25.8% in experiment [2]; -11% in experiment [3]; 24.9% in experiment [4]; -9.3% in experiment [5]; -27.3% in experiment [6].
Turning to `CCCCN(CCCC)CC(O)c1cc(Cl)c(Cl)cc1C` (stereo unspecified), the growth inhibition is 10.5% in experiment [1]; -13.2% in experiment [2]; 35.1% in experiment [3]; -1.3% in experiment [4]; 27.4% in experiment [5]; 25.3% in experiment [6].
For the compound `CC(C)c1cc(C(C)C)c(S(=O)(=O)N=[N+]=[N-])c(C(C)C)c1`, the growth inhibition in experiment [1] is 12.6%; in experiment [2] it was -0.8%; in experiment [3] it was -31.4%; in experiment [4], -8.3%; in experiment [5], -16.9%; in experiment [6], -7.95%.
As to `CCCCC1(CCC)C(=O)NC(=O)NC1=O`, the growth inhibition is 9.8% in experiment [1]; 9.5% in experiment [2]; 1% in experiment [3]; 13.7% in experiment [4]; 1% in experiment [5]; 15.8% in experiment [6].
As for `NCCn1ccc2ccccc21`, the growth inhibition in experiment [1] is 8.2%; in experiment [2], -21.2%; in experiment [3] it was 5.35%; in experiment [4], 7.35%; in experiment [5], -0.4%; in experiment [6], 18.2%.
Take `CCOP(=O)(OCC)/C(C#N)=C/c1ccccc1`: the growth inhibition is 19.2% in experiment [1]; -23.1% in experiment [2]; -8.95% in experiment [3]; -33.8% in experiment [4]; -11.3% in experiment [5]; 19.6% in experiment [6].
On to `C[N+](C)(C)CC1CCCC(C[N+](C)(C)C)C1=NO` (stereo unspecified), for which the growth inhibition in experiment [1] is 24.9%; in experiment [2], 12.1%; in experiment [3] it was -4.85%; in experiment [4], 19.7%; in experiment [5], -1.5%; in experiment [6], 20.6%.
`CC1CCC2C(C)C(=O)OC3OC4(C)CCC1C32OO4` (stereo unspecified): the growth inhibition was -7.55% in experiment [1]; 4.2% in experiment [2]; -8.05% in experiment [3]; 27.8% in experiment [4]; 18.2% in experiment [5]; 2.7% in experiment [6].
Regarding `C=CCn1nnnc1N`, the growth inhibition in experiment [1] is -4.3%; in experiment [2] it was -16.8%; in experiment [3] it was -5.55%; in experiment [4], -37.9%; in experiment [5], 3.1%; in experiment [6], -6.2%.
Turning to `O=C(O)C1C2c3ccccc3C(c3ccccc32)C1C(=O)NCC1CC1` (stereo unspecified), the growth inhibition was 51.5% in experiment [1]; 7.55% in experiment [2]; 10.4% in experiment [3]; 13.6% in experiment [4]; 21.4% in experiment [5]; 24.2% in experiment [6].
